Screening results: PubChem, National Center for Advancing Translational Sciences (NCATS)
In the library only some 10% were active in any assay of this set; here they are far more common.
Lamin A splicing: LMNA splicing modulation | Potency, µM (series often up to 46.1 µM), inactives show at the top dose ratio change, negative = inhibition, usual class: inhibitors | AID 1487 | HeLa LMNA splicing GFP/RFP minigene ratio, 48 h | 200,000 compounds, 0.01% hits; active = well fitted inhibition curve with a large enough effect in the signal ratio, with a control signal flat, not every such curve was filed as active; inconclusive = small, poorly fitted or top-dose-only effect, or effect the other way, or a change in a side signal; the % refers to the signal ratio; also: potency is read from the fitted curve at half-maximal effect
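S3 HeLa cells stably expressing lamin A-EGFP splicing minigene plus DsRed2, 600 cells/well, 48 h compound exposure at 37C. Laser-scanning cytometry; analysed as GFP (500-530 nm)/RFP (575-640 nm) total intensity ratio; 0.5% DMSO vehicle.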
HPGD inh: blocks human HPGD enzyme activity. P15428. purified HPGD, NADH fluorescence kinetic, PGE2 substrate. 150,000 compounds, 4.3% hits. AID 894. Potency, µM, for inactives: top-dose activity change, negative = inhibition, most hits filed as inhibitors; also: potency is read from the fitted curve at half-maximal effect
Target sequence (P15428 whole entry, looked up): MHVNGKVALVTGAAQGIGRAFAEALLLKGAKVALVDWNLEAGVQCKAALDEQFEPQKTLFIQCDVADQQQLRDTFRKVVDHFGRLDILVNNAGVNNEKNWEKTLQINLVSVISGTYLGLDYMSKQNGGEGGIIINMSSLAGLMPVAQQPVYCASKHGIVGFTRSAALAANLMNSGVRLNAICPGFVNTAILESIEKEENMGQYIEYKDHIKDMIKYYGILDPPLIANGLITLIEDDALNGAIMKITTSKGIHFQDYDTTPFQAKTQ
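NADH formation kinetics: reaction with 30 uM PGE2 and 1 mM NAD+ (final), 20 nM enzyme, Tris-HCl pH 8 with Tween 20, after 15 min compound preincubation at room temperature. Fluorescence change, last versus first of five reads.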
ALDH1A1 block: blocks purified human ALDH1A1 activity. P00352. 220,000 compounds, 7.3% hits. Potency, µM (top dose mostly 75.3 µM), for the others: at the top dose activity, negative = inhibition, most hits filed as inhibitors. Purified ALDH1A1, NADH fluorescence, propionaldehyde substrate;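 also: potency is read from the fitted curve at half-maximal effect; plate controls were no enzyme wells and a reference inhibitor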
PNC inhibitor: inhibitors of perinucleolar compartment assembly. 140,000 compounds, 3.1% hits. AID 2417. activity change (PNC), negative = inhibition, % at 10 µM. PC3M PTB-GFP, PNC prevalence imaging, 16 h; hits give low values;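 active = readout at or below -70, meaning at least 70% loss of cells showing the perinucleolar compartment, a nuclear body marking cancer cells; inconclusive = readout between -30 and a set limit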;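 also: plate controls were DMSO wells for no effect and camptothecin positive control wells for full effect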
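Compounds are pinned in duplicate onto adhered PC3M cells stably expressing GFP-tagged PTB and incubated 16 h at 37 C. Cells are then fixed, nuclei stained with Hoechst, and PNC-positive cells counted.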
12-hLO inh: inhibitors of human 12-lipoxygenase (ALOX12); P18054; purified 12-hLO, xylenol orange hydroperoxide absorbance; Potency, µM (doses to about 57.1 µM), for the others: top-dose activity change, negative = inhibition, usual class: inhibitors; 150,000 compounds, 0.12% hits; active = well fitted inhibition curve with a large enough effect; inconclusive = small, poorly fitted or top-dose-only effect; also: potency is read from the fitted curve at half-maximal effect; nearly all actives have a fitted effect of over 55% in size
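Xylenol orange chromogenic assay: hydroperoxide from 12hLO oxidises Fe(II), giving red-shifted Fe(III)-XO absorbance. Conditions: 150 nM enzyme, 40 uM arachidonic acid, 25 mM Hepes pH 7.0, 0.01% Triton X-100, 30 min, room temperature.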
The depositor's hits bear a star; ? = inconclusive; / = not tested or not shown; [ ] = another dose, or the depositor's remark. Unless noted, calls follow the shape of the dose curve; as a rule, active = well fitted inhibition curve with a large enough effect (not every such curve was filed as active); inconclusive = small, poorly fitted or top-dose-only effect, or another doubt; inactive = no such curve, though single readings can be large or run the other way. Unless noted, % is scaled to controls: 0 for no effect and ±100 for the full control effect.

SMILES	Lamin A splicing	HPGD inh	ALDH1A1 block	PNC inhibitor	12-hLO inh
CCCS(=O)(=O)c1nc(S(=O)(=O)c2ccc(C)cc2)c(N2CCc3ccccc3C2)s1	?	-17%	1.4µM*	?	0%
CCCCCOC(=O)CSc1nc2c(c(=O)[nH]c(=O)n2C)n1CCc1ccccc1	5%	25µM*	25µM*	13	5%
COc1ccc(CCN2C(=O)CC(NCCc3ccc(S(N)(=O)=O)cc3)C2=O)cc1OC (configuration not stated)	21%	-2%	10µM*	-21	-8%
COc1ccccc1C(=O)Nc1ccc2c(c1)OCO2	9%	-13%	7%	-7	3%
CN(C)c1ccc(CN(C(=O)COc2ccc(Br)cc2)C2CCS(=O)(=O)C2)cc1 (configuration not stated)	1%	-6%	28µM*	15	-6%
Clc1nc(CN2CCOCC2)nc2sc3c(c12)CCC3	/	/	7%	/	/
CN(C)C(=O)c1cc2cc([N+](=O)[O-])ccc2s1	3%	-15%	-4%	-24	0%
CC1=C(c2ccc(C)cc2)S(=O)(=O)N(Cc2ccc(C(=O)NCc3cccc(C)c3)cc2)C1=O	-2%[46 µM]	/	/	/	/
CSc1nc(N)nc(SCC(=O)c2ccccc2)c1C#N	?	-29%	?	30	-9%
CCOc1cccc(C(=O)NC(=S)Nc2cccc(NC(=O)c3ccccc3Cl)c2)c1	?	-27%	1.4µM*	30	?
CN(C)CCNC(=O)c1ccc(COc2ccc(Cl)cc2Cl)cc1	-7%	?	4%	78	5%
Cc1c(C(=O)NCc2ccc3c(c2)OCO3)oc2ccc(S(=O)(=O)N3CCCCCC3)cc12	?	-26%	?	?	-16%
O=C(NCCCCCCNC(=O)ON=C1CCCCC1)ON=C1CCCCC1	/	-22%	-11%	/	2%[0.00818 µM]
COc1ccc(CCNC(=O)Cc2ccc(OCc3ccccc3)c(OC)c2[N+](=O)[O-])cc1OCc1ccccc1	?	-18%	?	-101*	-9%
COc1ccc(NC(=O)N2CCCC2)cc1OC	-1%[0.0737 µM]	-11%	3%	-109*	-4%
COc1ccc(NC(=O)c2oc3c(c2C)-c2nn(Cc4ccccc4Cl)cc2CC3)cc1OC	10%[46 µM]	/	/	/	/
CC(/C=N/n1c(-c2cc(C)[nH]n2)n[nH]c1=S)=C\c1ccccc1	-4%	10µM*	-14%	-22	-8%
O=C(CSc1ncccc1C(=O)O)NC12CC3CC(CC(C3)C1)C2	-8%[46 µM]	/	-3%	/	/
CCOc1ccc(CCNC(=O)c2c3c(nc4ccccc24)C(=O)N(C2CCCCC2)C3)cc1	-1%[46 µM]	/	/	/	/
Cc1c(C(=O)O)sc2nc(CSc3nnc(-c4ccc(F)cc4)n3C)[nH]c(=O)c12	/	/	19µM*	/	/
Cc1nnc(SCc2nc3sc(C(=O)O)c(C)c3c(=O)[nH]2)s1	/	/	20µM*	/	/
O=C(Nc1cccnc1)c1noc2c1CCCC2	?	-14%	22µM*	-3	0%
CC1(C)Cc2ccccc2C(CSc2ccccc2C(=O)O)=N1	-16%[46 µM]	/	40µM*	/	/
COC(=O)Cc1nnc(NC(=O)c2ccccc2)s1	-4%	/	-32%	-95*	-7%
C=C(C(=O)c1ccccc1)C(C)CC(=O)c1ccccc1 (configuration not stated)	?	28µM*	?	-6	-4%
SMILES	Lamin A splicing	HPGD inh	ALDH1A1 block	PNC inhibitor	12-hLO inh
S=C(NCc1ccco1)Nc1ccc(Cl)cc1Cl	?	28µM*	-1%	33	-2%
CC(C)C(=O)NNC(=O)CSc1nnnn1C(C)C	/	/	6%	/	/
CCOCCSc1nc2c(c(=O)[nH]c(=O)n2C)n1CCCc1ccccc1	17%	-17%	-2%	-25	-2%
Cc1ccc(S(=O)(=O)/C(C#N)=C/c2ccccc2OCc2ccccc2)cc1	?	?	?	-24	-4%
CCOC(=O)c1c(NC(=O)Cn2nnc(-c3ccc(Cl)cc3)n2)sc(C)c1C	5%	-3%	1%	7	-1%
CC1CCCCC1NC(=O)c1ccc2c(c1)[nH]c(=O)n2C1CCCC1 (configuration not stated)	?	-10%	14µM*	-8	-1%
COc1ccc(CNc2ncnc(N)n2)cc1	-17%	-1%	6%	-101*	1%
O=S(=O)(NC1CCCCC1Oc1ccccc1)c1ccccc1 (configuration not stated)	-2%	-11%	16µM*	-26	-2%
COc1ccc2c(c1)C(NC(C)=O)C(=O)N2C (configuration not stated)	2%	2%	1%	15	-1%
COc1ccc(NCc2nnc(SCC(=O)Nc3ccc(OC)cc3)n2C)cc1	11%[46 µM]	/	9%	/	/
CCOC(=O)C1CCCN(C(=O)CC(c2ccccc2)c2ccccc2)C1 (configuration not stated)	-13%	28µM*	-9%	-100*	-1%
CCC1(c2ccccc2)NC(=S)N(c2ccc(C)c(C)c2)N1 (configuration not stated)	15%[46 µM]	/	?	/	/
CCCCCCCCCCCCCCCC(=O)NC(C)C(=O)O (configuration not stated)	/	-3%	-14%	/	12%
FC(F)Oc1ccc(/C=N/c2c(-c3ccc(OC(F)F)cc3)nc3n2CCS3)cc1	15%	?	3.5µM*	321	-18%
COCCNc1ncncc1-c1c(C)noc1C	-1%	/	6%	/	/
O=C(O)c1cccc(NC(=S)N/N=C/c2cccnc2)c1	-20%[46 µM]	/	25µM*	/	/
O=C(CSc1nnc(-c2cccnc2)n1-c1ccccc1)Nc1ccccc1	-11%	-15%	1%	-100*	6%
O=C1CC(N2CCC(c3nc4ccccc4o3)CC2)C(=O)N1c1cc(Cl)cc(Cl)c1 (configuration not stated)	-20%	-17%	4µM*	-10	-29%
O=C(CCC(=O)NC1CCCCC1)N/N=C/c1ccncc1	/	/	9%	/	/
CN(c1ccccc1C(=O)Nc1ccc2c(c1)OCCO2)S(C)(=O)=O	-7%	-10%	3%	289	1%
CCC(C)(C)C1CCC(=NNC(=O)c2ccoc2C)CC1 (configuration not stated)	23%	-23%	25µM*	26	0%
COc1ccc(NC(=O)N2CC(C)OC(C)C2)cc1OC (configuration not stated)	-4%	-11%	2%	24	-4%
COC1=C(Nc2ccc(OC)cc2)C(=O)c2ccccc2C1=O	?	16µM*	?	36	-7%
CCCCNC(=O)Nc1ccccc1C(=O)NCCC	-9%	-23%	12%	-100*	-1%
COC(=O)N[C@H](C[N+](=O)[O-])c1cccc(C)c1	/	-8%	5%	/	/
COc1ccccc1NC(=O)c1oc2ccc(C)cc2c1C	-1%	?	-8%	-80*	-6%
N#CC(c1ccncc1)(c1ncc(C(F)(F)F)cc1Cl)N1CCOCC1 (configuration not stated)	0%[46 µM]	/	0.4µM*	/	/
Cc1ccc(N2CC(NC(=O)/C=C\c3ccc4c(c3)OCO4)CC2=O)cc1 (configuration not stated)	3%[46 µM]	/	/	/	/
